# From PubChem
# L3MBTL1 inh: L3MBTL1 (human) inhibition; Q9Y468; AlphaScreen L3MBTL1–H3K9me1 peptide binding; Potency, µM (top dose mostly 57.1 µM), actives largely listed as inhibitors; 230,000 compounds, 0.66% hits; also: nearly all actives have a fitted effect of over 60% in size
#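 L3MBTL1 (50 nM) pre-complexed 30 min with biotinylated H3(1-15)K9me1 peptide (75 nM), then compounds added for 30 min at room temperature; AlphaScreen streptavidin donor/nickel chelate acceptor beads (10 ug/mL final) read after 30 min dark incubation.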
# G9a block: blocks human histone lysine methyltransferase G9a; Q96KQ7; G9a H3K9 monomethylation, AlphaScreen, 2 h; Potency, µM (titrated, usually from 102 µM), most hits filed as inhibitors; 350,000 compounds, 8.8% hits; also: nearly all actives have a fitted effect of over 75% in size
# Target sequence (Q96KQ7 913-1193 limits assumed): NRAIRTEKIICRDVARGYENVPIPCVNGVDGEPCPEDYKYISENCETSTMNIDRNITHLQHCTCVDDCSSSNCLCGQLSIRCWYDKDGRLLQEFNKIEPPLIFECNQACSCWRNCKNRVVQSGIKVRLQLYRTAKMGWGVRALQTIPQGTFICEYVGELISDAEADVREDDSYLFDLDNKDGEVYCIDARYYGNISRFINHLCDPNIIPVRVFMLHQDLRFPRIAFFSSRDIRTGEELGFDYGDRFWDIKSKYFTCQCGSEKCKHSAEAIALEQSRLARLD
#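 Using a bead-based AlphaScreen, monomethylated H3K9 product from 2 h room-temperature reactions (G9a 20 nM, peptide 500 nM, SAM 20 uM) was detected with 0.5 ug/mL rabbit anti-H3K9me1 antibody.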
# HP1b binding inh: inhibitors of HP1-beta chromodomain binding to methylated histone tails; AID 540317; AlphaScreen HP1-beta / biotin-H3K9me3 peptide binding; Potency, µM (titrated, usually from 114 µM), usual class: inhibitors; P83916; 390,000 compounds, 0.56% hits; also: nearly all actives have a fitted effect of over 70% in size
# Target sequence (P83916 whole entry, looked up): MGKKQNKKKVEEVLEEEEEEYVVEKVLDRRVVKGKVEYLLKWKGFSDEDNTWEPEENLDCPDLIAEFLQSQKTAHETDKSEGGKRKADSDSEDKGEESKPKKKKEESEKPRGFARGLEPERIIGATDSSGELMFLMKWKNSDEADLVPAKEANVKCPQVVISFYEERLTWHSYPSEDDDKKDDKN
#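 Compound inhibition of the preformed complex between 50 nM HP1-beta and 50 nM biotinylated H3K9me3 peptide was read by AlphaScreen. Buffer was PBS pH 7.4 with 0.01% Tween-20. Incubations ran 30 min at room temperature, with 10 ug/mL donor/acceptor beads.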
# JMJD2A Tudor: inhibitors of human JMJD2A Tudor domain. Potency, µM (doses to about 114 µM), actives largely listed as inhibitors. O75164. 390,000 compounds, 4.4% hits. AlphaScreen JMJD2A-Tudor / H3K4me3 peptide binding; also: nearly all actives have a fitted effect of over 50% in size
# BAZ2B block: BAZ2B (human) inhibition; 360,000 compounds, 4.4% hits; AID 504333; Potency, µM (doses to about 114 µM), most hits filed as inhibitors; AlphaScreen BAZ2B-H3K14Ac peptide displacement; also: nearly all actives have a fitted effect of over 60% in size
#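 AlphaScreen luminescence quantifies BAZ2B engagement of H3K14Ac peptide; the protein and biotinylated peptide are both at 50 nM final, buffer PBS pH 7.4 with 0.01% Tween-20, all steps at room temperature.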
# A number is an active result; i = inactive; ? = inconclusive; nt = not tested or not shown; ! = not active in a repeat. Hits are enriched below; roughly 11% of the tested compounds scored in any of these assays. Calls follow the shape of the dose curve; as a rule, active = well fitted inhibition curve with a large enough effect; inconclusive = small, poorly fitted or top-dose-only effect; inactive = no such curve, though single readings can be large or run the other way.
SMILES,L3MBTL1 inh,G9a block,HP1b binding inh,JMJD2A Tudor,BAZ2B block
O=C(Cn1cncn1)N1CCN(c2ccc(F)cc2)CC1,i,nt,i,i,i
COCCn1c(C)cc(O)c(C(c2ccccc2OC)N2CCN(c3ccccc3)CC2)c1=O (centres undefined),nt,?,i,i,i
COc1ccc(C(=O)Nc2nc3c(s2)CCc2cc(OC)ccc2-3)cc1,nt,6.3µM,i,i,i
CCCN1CCC(=O)N(C(CSc2ccc(Br)cc2)c2ccccc2)CC1 (centres undefined),nt,nt,i,i,nt
CN1CCc2cccc3c2[C@H]1Cc1ccc(O)c(O)c1-3,?,1.41µM,14.1µM,8.91µM,?
O=C(O)CCCN=CC1=C(O)CNC1=O,i,?,i,22µM,i
COc1ccc(N2CCN(C(=O)c3c(Cl)cnn3C)CC2)cc1,nt,i,i,i,i
C/C(CC(=O)Nc1ccccc1C(F)(F)F)=N\NC(=O)c1cnccn1,nt,nt,i,i,nt
O=C(CCBr)Nc1cccc2cccnc12,nt,nt,i,79µM,nt
CCn1c(CCc2nc3ccccc3[nH]2)n[nH]c1=S,nt,?,i,4µM,i
OC(COC(c1ccccc1)c1ccccc1)CN1CCCCC1 (centres undefined),i,i,i,i,i
CCOc1ccc(C(=O)NCCn2cc(SCC(=O)Nc3ccccc3)c3ccccc32)cc1,nt,i,i,i,i
[N-]=[N+]=Nc1ccc(C(=O)CSC[C@H](NC(=O)CC[C@H](N)C(=O)O)C(=O)NCC(=O)O)cc1,nt,32µM!,nt,nt,nt
S=C(Cc1cccnc1)N1CCOCC1,i,2.2µM,?,79µM,i
Cc1ccc(-c2c(C3C4C=CCCC4(C)C(=O)N3Cc3ccccc3)ccc3ccccc23)cc1 (centres undefined),nt,nt,i,i,nt
CCc1ccccc1NC(=O)Cn1nc(C)c2nn(-c3ccc(Cl)cc3)c(C)c2c1=O,nt,i,i,i,i
O=S(=O)(Nc1ncccn1)c1ccc(NS(=O)(=O)c2cc(Cl)ccc2Cl)cc1,nt,?,i,i,i
COc1ccccc1C(=O)NCC(=O)OCC(=O)N(CC(C)C)c1c(N)n(Cc2ccccc2)c(=O)[nH]c1=O,i,56µM,i,i,i
C#CCOc1ccc(C2C(C(=O)OC)=C(C)NC3=C2C(=O)c2ccccc23)cc1OCC (centres undefined),nt,11µM,?,25µM,22µM
CCc1cccc(C)c1NC(=O)C1CCN(S(=O)(=O)c2c(C)noc2/C=C/c2c(C)cc(C)cc2C)CC1,nt,i,?,i,i
COc1ccc(C(=O)NC(=O)COC(=O)c2ccc3ncsc3c2)cc1,?,i,nt,nt,56µM
CCN(CC)Cc1c(C(=O)N/N=C/c2cccc3ccccc23)nnn1-c1nonc1N,nt,i,i,i,i
C=CCc1cccc(OC)c1OCCOCCn1ccnc1,i,?,?,5µM,35µM
Cc1ccc(CN2CCN(Cc3ccc4cc(F)ccc4n3)CC2CCO)o1 (centres undefined),i,56µM,i,i,i
COc1cccc(CCNS(=O)(=O)CCNC(=O)c2cccc(OC)c2)c1,i,i,i,i,i
SMILES,L3MBTL1 inh,G9a block,HP1b binding inh,JMJD2A Tudor,BAZ2B block
Nn1c(Cc2ccc(F)cc2)n[nH]c1=S,i,3.5µM,i,4.5µM,nt
O=C(CC1C(=O)NCCN1Cc1ccc(F)cc1)NCCN1CCCc2ccccc21 (centres undefined),i,nt,i,?,79.4µM
CCOC(=O)c1c(C)[nH]c(C(=O)N/N=C\c2ccccc2O)c1C,i,i,i,i,i
COc1ccccc1Nc1nnc(SCc2cc(=O)n3cc(C)ccc3n2)s1,i,12.6µM,i,i,i
CCOC(=O)c1cc(NC(=O)c2ccc(F)cc2)c(=O)n2c1oc1ccc(Cl)cc12,nt,i,i,i,i
COc1ccc2c(c1)-c1nc(/N=C/c3cccc(OC)c3O)sc1CC2,i,17.8µM,?,?,50.1µM
Cc1nc2sccn2c(=O)c1S(=O)(=O)NCC1CCN(Cc2ccccc2Cl)CC1,nt,nt,i,i,i
N#Cc1ccc(-c2csc(NC3=NCCCCC3)n2)cc1,i,i,i,i,i
